# Measurements published in PubChem BioAssay (NCI).
# This is part of a sample that, as a whole, favours compounds with a hit. Of some 79,000 tested, about 15% had one in any assay. Values without a mark were called inactive. Calls of active or inactive are those of the source. Rule as the data show it: active = growth inhibition above about 70%; inactive = the rest.
# Tests used:
# [1] = NCI Yeast Anticancer Drug Screen. Data for the rad50 strain (AID 155);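 also: 0% = growth of vehicle-only cultures of the same strain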; conditions: S. cerevisiae rad50 strain growth inhibition, active compounds read high
# In short: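 Readout: growth inhibition relative to vehicle-treated cultures. Compound exposure was carried out in a genetically defined yeast strain deficient in DNA damage repair.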
# [2] = NCI Yeast Anticancer Drug Screen. Data for the mec2-1 strain (AID 157); conditions: S. cerevisiae mec2-1 strain, active compounds read high
# In short: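 Readout is yeast growth inhibition, normalised to vehicle-treated controls, in the mec2-1 strain exposed to compound.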
# [3] = NCI Yeast Anticancer Drug Screen. Data for the sgs1 mgt1 strain (AID 161);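 also: 0% = growth of cultures given vehicle only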; conditions: S. cerevisiae sgs1 mgt1 strain, active compounds read high
# In short: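 Percent growth inhibition was derived by comparing compound-exposed mutant yeast with vehicle-exposed cultures. The strain carries alterations in DNA damage repair.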
# [4] = NCI Yeast Anticancer Drug Screen. Data for the cln2 rad14 strain (AID 165);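 also: 0% = growth equal to vehicle treated cultures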; conditions: S. cerevisiae cln2 rad14 strain, active compounds read high
# In short: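 Relative to vehicle controls, growth inhibition of compound-treated cln2 rad14 yeast was recorded.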
# [5] = NCI Yeast Anticancer Drug Screen. Data for the bub3 strain (AID 167); conditions: S. cerevisiae bub3 mutant strain, active compounds read high
# In short: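 Readout: yeast growth inhibition, expressed relative to vehicle-only wells. The test organism is a mutant strain from a panel with lesions in DNA repair or checkpoint genes.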
# [6] = NCI Yeast Anticancer Drug Screen. Data for the mlh1 rad18 strain (AID 175); conditions: S. cerevisiae mlh1 rad18 strain growth inhibition, active compounds read high
# In short: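 Test agents were incubated with a yeast strain of defined genotype (DNA damage repair defect). Inhibition of growth was derived by comparison with vehicle-exposed cultures.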
# [7] = at 5.0 µM (retest, dose inferred, filed as 0.5)
# [8] = at 50.0 µM (retest, dose inferred, filed as 5.0)
SMILES,"growth inhibition [1, 7]","growth inhibition [1, 8]",growth inhibition ([1]; at 50.0 µM),"growth inhibition [2, 7]","growth inhibition [2, 8]",growth inhibition ([2]; at 50.0 µM),"growth inhibition [3, 7]","growth inhibition [3, 8]",growth inhibition ([3]; at 50.0 µM),"growth inhibition [4, 7]","growth inhibition [4, 8]",growth inhibition ([4]; at 50.0 µM),"growth inhibition [5, 7]","growth inhibition [5, 8]",growth inhibition ([5]; at 50.0 µM),"growth inhibition [6, 7]","growth inhibition [6, 8]",growth inhibition ([6]; at 50.0 µM)
CCN1C(C)N1P(=S)(OC1CC(C)(C)N(O)C(C)(C)C1)OC1CC(C)(C)N(O)C(C)(C)C1 (configuration not stated),-2%,3%,45.9%,-6%,6%,91.3% (active),-3%,1%,32.2%,-3%,4%,90.3% (active),-5%,5%,98.1% (active),-5%,12%,14.6%
C[C@]12CC[C@H](OC3OC(CO)C(O)C(O)C3O)C[C@H]1CC[C@@H]1[C@@H]2CC[C@]2(C)[C@@H](C3=CCOC3=O)CC[C@]12O (some centres not stated),7%,4%,-11.2%,6%,-2%,-6.9%,-17%,-2%,6.4%,-11%,-35%,13.1%,-22%,7%,-38.5%,6%,21%,49.6%
CC(C)c1ccc(C(C)C)c(C(=O)CN2CCOCC2)c1,4%,13%,41.1%,8%,34%,34.8%,3%,19%,42.6%,-1%,2%,-3.3%,3%,17%,97.8% (active),5%,20%,35.4%
O=C1C(C(Nc2ccccc2)c2ccccc2)=C([O-])c2ccccc21.O=C1C(C(Nc2ccccc2)c2ccccc2)=C([O-])c2ccccc21.[Co+2] (configuration not stated),66%,61%,73.7% (active),42%,62%,55.6%,42%,51%,73% (active),41%,40%,35%,56%,54%,77.4% (active),45%,64%,65.5%
CC1(Br)Cc2ccccc2C1=O (configuration not stated),3%,43%,-2.2%,4%,33%,37.2%,2%,31%,42.3%,1%,16%,-35%,-2%,36%,70% (active),4%,34%,20.4%
COc1cc([N+](=O)[O-])c2ncccc2c1[N+](=O)[O-],-1%,23%,85% (active),-5%,13%,52.4%,-2%,26%,74.5% (active),-5%,-9%,53.6%,-11%,12%,39.4%,13%,45%,93.6% (active)
N#Cc1cc([N+](=O)[O-])c(Cl)c([N+](=O)[O-])c1,52%,99% (active),91.5% (active),46%,99% (active),93% (active),100% (active),100% (active),93.8% (active),67%,101% (active),93.3% (active),101% (active),100% (active),92.7% (active),37%,100% (active),92.2% (active)
CC1=CC(=O)c2c(O)cccc2C1=O,18%,100% (active),85.8% (active),29%,99% (active),90.1% (active),19%,99% (active),92% (active),7%,99% (active),90.3% (active),23%,99% (active),90.5% (active),30%,98% (active),89% (active)
CCOC(=O)C1=C(C)/C(=C/c2[n-]c(C)c(C(=O)OCC)c2C)N=C1C.CCOC(=O)C1=C(C)/C(=C/c2[n-]c(C)c(C(=O)OCC)c2C)N=C1C.[Zn+2],4%,55%,99% (active),2%,47%,99.3% (active),2%,34%,98.8% (active),7%,6%,98.2% (active),4%,55%,99.4% (active),6%,55%,98.2% (active)
